The text below walks through data of PubChem BioAssay (NCI).

Molecules are shown by their SMILES. The panel holds about 83,000 compounds, 20% with a hit somewhere; the sample as a whole holds those more often.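 96-well plates, one dose, 48 hours. Percent growth reported; active if below 10.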 Unmarked numbers belong to inactive results. Active and inactive are the calls of the source.

Test systems include SR leukemia; RPMI-8226 leukemia; OVCAR-8 ovarian; OVCAR-5 ovarian; OVCAR-4 ovarian; SK-OV-3 ovarian; IGROV1 ovarian; OVCAR-3 ovarian; HS 578T breast; NCI/ADR-RES ovarian; T-47D breast; BT-549 breast; MDA-MB-435 melanoma; SW-620 colon; MCF7 breast; HCT-116 colon; HCC-2998 colon; KM12 colon; MDA-MB-468 breast.
Test in all cases: NCI-60 one-dose screen, 48 h (100 = growth as untreated, 0 = no growth, -100 = all killed)
Holding throughout (details): 10 µM unless noted

As for `Cn1cc(-c2cc(N)n3nc(-c4cn(C)c5ccccc45)cc3n2)c2cc(Cl)ccc21`, the growth in the test with SR leukemia is 4.5% (active); with RPMI-8226 leukemia it was -8.66% (active); with OVCAR-8 ovarian it was -91% (active); with OVCAR-5 ovarian it was -13.9% (active); with OVCAR-4 ovarian it was -34.5% (active); in the test with SK-OV-3 ovarian, 72.1%. The growth in the test on IGROV1 ovarian is -4.76% (active); in the test with OVCAR-3 ovarian, -44.6% (active); in the test with HS 578T breast it was -11.1% (active); in the test with NCI/ADR-RES ovarian, -11.5% (active); with T-47D breast it was -30.9% (active); in the test on BT-549 breast it was 63%. The growth in the test with MDA-MB-435 melanoma was -71.9% (active); with SW-620 colon it was -35.3% (active); in the test on MCF7 breast, -69.9% (active); in the test with HCT-116 colon it was -89.1% (active); in the test on HCC-2998 colon, -73% (active); with KM12 colon, -50% (active). For the same compound, the growth with MDA-MB-468 breast is -31.9% (active).

`O=C(CN1C(=O)/C(=C/c2ccccc2F)SC1=S)N1CCOCC1`: the growth is 27.9% in the test with SR leukemia; 52.8% in the test on RPMI-8226 leukemia; 93.4% in the test with OVCAR-8 ovarian; 91.9% with OVCAR-5 ovarian; 73.7% in the test with OVCAR-4 ovarian; 112% in the test with SK-OV-3 ovarian. Further, the growth was 100% with IGROV1 ovarian; 52.8% in the test with OVCAR-3 ovarian; 104% in the test with HS 578T breast; 92% with NCI/ADR-RES ovarian; 61.4% in the test with T-47D breast; 111% with BT-549 breast. Also, the growth in the test with MDA-MB-435 melanoma was 94.1%; with SW-620 colon it was 32.6%; with MCF7 breast, 35.3%; in the test on HCT-116 colon, 45.3%; in the test on HCC-2998 colon, 116%; with KM12 colon it was 99.1%. The growth in the test with MDA-MB-468 breast is -7.25% (active).

On to `Cc1ccc(S(=O)(=O)c2nc(S(=O)(=O)c3ccc(C)cc3)c(N3CCC(O)CC3)s2)cc1`, for which the growth with SR leukemia is 15.7%; in the test on RPMI-8226 leukemia it was 53.4%; with OVCAR-8 ovarian it was 75.3%; with OVCAR-5 ovarian it was 104%; in the test with OVCAR-4 ovarian, 65%; in the test with SK-OV-3 ovarian, 97.6%. The growth in the test with IGROV1 ovarian was 75.6%; in the test on OVCAR-3 ovarian, 72.9%; with HS 578T breast, 59.3%; in the test with NCI/ADR-RES ovarian it was 74.5%; in the test on T-47D breast, 60.1%; with BT-549 breast, 49.5%. In addition, the growth is 16.8% with MDA-MB-435 melanoma; 44.7% in the test with SW-620 colon; 43.4% in the test with MCF7 breast; 53.7% in the test with HCT-116 colon; 90.6% in the test on HCC-2998 colon; 72.6% with KM12 colon. The growth with MDA-MB-468 breast was -20.7% (active).

For `CN(C)c1nc(NCCNS(=O)(=O)c2ccc(C3=Nc4c(N)nc(N)nc4NC(c4ccccc4)C3)cc2)nc(Nc2ccc(F)cc2)n1` (configuration not stated), the growth in the test on SR leukemia is 1.17% (active); in the test with RPMI-8226 leukemia it was 4.93% (active); with OVCAR-8 ovarian, 42.3%; in the test on OVCAR-5 ovarian it was 75.3%; with OVCAR-4 ovarian, 38.9%; in the test on SK-OV-3 ovarian, 80.7%. Besides, the growth in the test with IGROV1 ovarian is 32.1%; with OVCAR-3 ovarian it was 45.2%; in the test on HS 578T breast it was 46.3%; in the test on NCI/ADR-RES ovarian, 92.9%; in the test on T-47D breast it was 39.8%; in the test on BT-549 breast, 29.1%. For the same compound, the growth is 41.6% in the test on MDA-MB-435 melanoma; 49.9% in the test with SW-620 colon; 17.3% in the test with MCF7 breast; 32.7% in the test with HCT-116 colon; 31.9% in the test on HCC-2998 colon; 33.8% in the test on KM12 colon. In addition, in the test with MDA-MB-468 breast, the growth is -35.8% (active).

On to `C#CCOc1ccc(/C=N/Nc2nc(-c3cc4cc(OC)ccc4oc3=O)cs2)cc1OC`, for which the growth was 34.7% in the test on SR leukemia; 50.9% with RPMI-8226 leukemia; 50.8% with OVCAR-8 ovarian; 47% in the test on OVCAR-5 ovarian; 40.7% in the test on OVCAR-4 ovarian; 71% in the test with SK-OV-3 ovarian. Moreover, the growth is 81% with IGROV1 ovarian; 63.5% in the test with OVCAR-3 ovarian; 68.1% in the test on HS 578T breast; 50.5% in the test with NCI/ADR-RES ovarian; 51.8% with T-47D breast; 54.1% in the test with BT-549 breast. Besides, the growth with MDA-MB-435 melanoma is 63.9%; with SW-620 colon, 39.7%; with MCF7 breast it was 57.3%; in the test with HCT-116 colon, 46.4%; with HCC-2998 colon, 84.4%; with KM12 colon, 50.3%. Moreover, the growth with MDA-MB-468 breast is 42.9%.

Consider `Cc1nc(Nc2ccccn2)sc1C(=O)CC(SCC(=O)Nc1ccc(Cl)cc1)c1ccccc1F` (configuration not stated), for which the growth in the test on SR leukemia was 12.6%; with RPMI-8226 leukemia it was 7.34% (active); with OVCAR-8 ovarian, -35.8% (active); with OVCAR-5 ovarian, -41.2% (active); in the test on OVCAR-4 ovarian, 42.5%; in the test on SK-OV-3 ovarian it was 8.74% (active). In addition, the growth in the test on IGROV1 ovarian is 20.4%; with OVCAR-3 ovarian it was -13.5% (active); in the test on HS 578T breast, 4.29% (active); in the test with NCI/ADR-RES ovarian it was -18% (active); in the test with T-47D breast it was -7.28% (active); with BT-549 breast it was 24.2%. Further, the growth with MDA-MB-435 melanoma is -60% (active); in the test with SW-620 colon, 2.15% (active); with MCF7 breast, 13.2%; with HCT-116 colon it was 4.66% (active); with HCC-2998 colon, 17.2%; with KM12 colon, -19.1% (active). Also, in the test on MDA-MB-468 breast, the growth was -22.1% (active).

With `CC1(C)CC[C@]2(C(=O)O)CC[C@]3(C)C(=CCC4[C@@]5(C)C[C@@H](O)[C@@H]6OC(c7ccc(F)cc7)OC[C@@]6(C)C5CC[C@]43C)C2C1` (some centres not stated), the growth with SR leukemia is 7.73% (active); with RPMI-8226 leukemia, 9.02% (active); in the test on OVCAR-8 ovarian, 29.3%; in the test on OVCAR-5 ovarian it was 63.4%; in the test with OVCAR-4 ovarian it was 44%; with SK-OV-3 ovarian, 85.7%. Moreover, the growth in the test with IGROV1 ovarian was 43.4%; with OVCAR-3 ovarian it was 24%; in the test on HS 578T breast, 48.1%; in the test with NCI/ADR-RES ovarian it was 30.2%; in the test on T-47D breast, 33.3%; with BT-549 breast it was 26%. The growth was 48.9% in the test on MDA-MB-435 melanoma; 23.7% in the test on SW-620 colon; 12.8% in the test on MCF7 breast; 8.81% (active) in the test on HCT-116 colon; 18.1% in the test on HCC-2998 colon; 12.3% with KM12 colon. In the test with MDA-MB-468 breast, the growth was 13.7%.

Regarding `COc1ccc2oc(=O)c(C3(C)NC(=O)c4c(/C=C/C(=O)OC(C)(C)C)cccc4N3)cc2c1` (configuration not stated), the growth was 26.2% in the test with SR leukemia; 28.5% in the test with RPMI-8226 leukemia; 37.9% in the test with OVCAR-8 ovarian; 60.9% with OVCAR-5 ovarian; 41.5% with OVCAR-4 ovarian; 51.2% in the test with SK-OV-3 ovarian. Moreover, the growth was 41.6% in the test on IGROV1 ovarian; 55.4% in the test with OVCAR-3 ovarian; 60% in the test with HS 578T breast; 36.6% in the test on NCI/ADR-RES ovarian; 6.58% (active) in the test with T-47D breast; 3.69% (active) in the test on BT-549 breast. The growth is 46.7% with MDA-MB-435 melanoma; 63.8% with SW-620 colon; 24.1% in the test with MCF7 breast; 30% in the test with HCT-116 colon; 62.1% in the test with HCC-2998 colon; 47% in the test with KM12 colon. In addition, in the test with MDA-MB-468 breast, the growth was 31.7%.
